Experimental data: PubChem BioAssay (NCI)
This is part of a sample that, as a whole, favours compounds with a hit. Of some 83,000 tested, about 20% had one in any assay.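 Values shown are percent growth following 48 h exposure of cells in 96-well plates to a single concentration of compound; below 10 was considered active.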 Active and inactive are the calls of the source.

Tested on: CAKI-1 renal
Assay: NCI-60 one-dose screen, 48 h (100 = growth as untreated, 0 = no growth, -100 = all killed)
Conditions: 10 µM
Method: Growth inhibition of the CAKI-1 human tumor cell line is measured as a screen for anti-cancer activity. Cells are grown in 96 well plates and exposed to the test compound for 48 hours. Compounds are tested at a single concentration, which is 10^-5 M for most compounds. The reported endpoint is percent growth (GI% or GIPRCNT), where numbers from 0 - 100% represent growth inhibition, and numbers from -100% - 0 represent cell death. For example, a value of 40 represents 60% growth inhibition. A value of 0 means no net growth occurred over the course of the experiment. A value of -40 indicates 40% of cells at the beginning of the experiment died by the end of the experiment. A value of -100 means all cells are dead at the end of the experiment.
NCI-60 Human Tumor Cell Lines Screen was performed using the standard one-dose NCI protocol, which is described in more detail at https://dtp.cancer.gov/discovery_development/nci-60/default.htm.
Compounds with GIPRCNT values below 10 were considered active. Activity score was based on GIPRCNT using the following formula: […]
Score is 0 for GIPRCNT values of 100 or above, 50 for GIPRCNT values of 0, and 100 for GIPRCNT values of -100.

| Structure (SMILES) | growth |
| --- | --- |
| O=P(O)(O)OCC(O)CO (stereo not given) | 104% (inactive) |
| N=c1c(C(=O)OCc2ccccc2)ncc(CCl)n1O | 92.2% (inactive) |
| Nc1ccc(CC(=O)O)c(N)c1 | 89% (inactive) |
| O=C(NC1CCCCC1)OCc1c(COC(=O)NC2CCCCC2)c(-c2ccc(Cl)c(Cl)c2)n2c1CCC2 | 8.84% (active) |
| Nc1ccc(N)c([N+](=O)[O-])c1 | 106% (inactive) |
| O=[N+]([O-])c1ccc(S(=O)(=O)NN=C2CCCCC2)cc1 | 92.5% (inactive) |
| Cc1cc(N)ccc1-c1ccc(N)cc1C | 94.8% (inactive) |
| O=c1[nH]nc(SC2CCCCC2)c(=O)[nH]1 | 95% (inactive) |
| CCOC(=O)c1ccc(Nc2sc(C(=O)c3cccc([N+](=O)[O-])c3)c(N)c2C#N)cc1 | -17.8% (active) |
| CCN1C(=O)/C(=C/C=C/N(C)c2ccccc2)SC1=S | 91.6% (inactive) |
| O=C(OCC(O)C1OC(c2ccccc2)OC(COC(=O)c2ccccc2)C1O)c1ccccc1 (stereo not given) | 85.3% (inactive) |
| NCCCN | 98.3% (inactive) |
| C#CC(C(C)C)N(CCO)CCCC (stereo not given) | 102% (inactive) |
| CCC(=O)Oc1ccc(OC)cc1 | 98.3% (inactive) |
| CCCCC1C(=O)N(c2ccccc2)N(c2ccccc2)C1=O | 103% (inactive) |
| NC(=O)c1ccc(N=C(N)N=C(N)N)cc1 | 93.4% (inactive) |
| CC(=O)N(C)c1ccc([N+](=O)[O-])cc1 | 107% (inactive) |
| Cc1ccc(O)c(C(=O)c2ccccc2)c1 | 104% (inactive) |
| CCC(O)CC(CC)CO (stereo not given) | 96.6% (inactive) |
| COc1ccc(/C=C/c2cccc[n+]2C)cc1 | 63% (inactive) |

| Structure (SMILES) | growth |
| --- | --- |
| CCOC(=O)c1[nH]c(C)c(C(=O)O)c1C | 97.3% (inactive) |
| Cc1ncc(C#N)c(N)n1 | 92.9% (inactive) |
| COc1cc2c(cc1OC)[C@H](C(=O)O)[C@@H](c1ccc(OC(C)C)c(OC)c1)N(C)C2=O | 80% (inactive) |
| CC1(O)OC(COc2ccc(Cl)cc2)COC1O (stereo not given) | 90.1% (inactive) |
| N/N=C(/Cc1ccccc1)NNC(N)=S | 96.4% (inactive) |
| O=C(c1ccc(Cl)cc1)c1ccccc1Cl | 88% (inactive) |
| N#Cc1c(N)sc(=S)c2c1CCCC2 | 98.5% (inactive) |
| COc1cc(C(=O)NC(=S)Nc2ccc3ccccc3c2)cc(OC)c1OC | 75.1% (inactive) |
| O=C(N/N=C/c1ccccc1O)Nc1nn[nH]n1 | 94.8% (inactive) |
| CC1OC(Oc2c(-c3ccc(O)c(O)c3)oc3cc(O)cc(O)c3c2=O)C(O)C(O)C1O (stereo not given) | 102% (inactive) |
| O=C(O)C(Cc1ccccc1)C(=O)O | 102% (inactive) |
| CC(=O)OCCC(C)CCC=C(C)C (stereo not given) | 103% (inactive) |
| O=C(NN=C1CCCCC1)C(=O)NN=C1CCCCC1 | 110% (inactive) |
| Nc1ccc(NC(=O)c2cccc(N)c2)cc1 | 56.4% (inactive) |
| CCOc1ccc2[nH]c(=S)sc2c1 | 100% (inactive) |
| c1csc(-c2cc(-c3cc(-c4cccs4)[nH]n3)n[nH]2)c1 | 79.6% (inactive) |
| CCOC(=O)c1cc2cccc(OC)c2oc1=O | 132% (inactive) |
| COC(=O)/C=C/C(=O)NC(N)=O | 99.2% (inactive) |
| O=C(O)c1cc([N+](=O)[O-])ccc1Cl | 101% (inactive) |
| O=C(Cc1ccccc1)Cc1ccccc1 | 97.9% (inactive) |
